Bioassay records deposited in PubChem BioAssay by National Center for Advancing Translational Sciences (NCATS).
Most compounds without a hit are left out; they make up all but 7.1% or so of the library.
SW480 rerep – induces DNA re-replication in SW480 colon adenocarcinoma cells | 340,000 compounds, 1.8% hits | Potency, µM (highest dose often 46.1 µM), without a hit: at the highest dose re-replication activation, usual class: activators | AID 624297 | SW480 DNA re-replication, Hoechst DNA content imaging, 48 h; also: potency is read from the fitted curve at half-maximal effect; % of control where 0% means no effect; nearly all actives have a fitted effect of over 55% in size
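SW480 cells exposed to compounds for 48 hr at 37 C, 5% CO2, then Hoechst-stained 40 min. Nuclear DNA content imaged by fluorescence scanning (405 nm excitation, 500-530 nm emission); re-replication scored as increased high-intensity nuclei.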
ATXN2 expr inh – reduces ATXN2 reporter expression in HEK-293 cells; HEK-293 ATXN2-luciferase reporter, luminescence, 24 h; Potency, µM (titrated, usually from 57 µM), for inactives: top-dose activity change, negative = inhibition, most hits filed as inhibitors; 360,000 compounds, 0.72% hits; AID 1745845; also: potency is read from the fitted curve at half-maximal effect; % is scaled to controls: 0 for no effect and ±100 for the full control effect; nearly all actives have a fitted effect of over 55% in size
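qHTS (up to 57 uM final) was run with 24 h compound exposure of reporter cells at 37 °C. Each well was multiplexed: SteadyGlo luminescence measured ATXN2-luciferase expression after a fluorogenic Gly-Phe-AFC viability readout (25 uM final).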
MCF10A rerep – DNA re-replication induction in MCF 10a cells | MCF 10A DNA re-replication, Hoechst nuclear intensity, 48 h | Potency, µM (top dose mostly 46.1 µM), for inactives: top-dose activity, positive = re-replication, most hits filed as activators | 350,000 compounds, 2.9% hits; also: potency is read from the fitted curve at half-maximal effect; % of control where 0% means no effect; nearly all actives have a fitted effect of over 50% in size
PINK1 expr mod – changes PINK1 expression. PINK1 immunofluorescence, high-content cytometry, 24 h. Potency, µM (titrated, usually from 76.6 µM), without a hit: at the top dose activation (PINK1 increase), hits mostly activators. 410,000 compounds, 0.2% hits. AID 624263; active = well fitted activation curve with a large enough effect; inconclusive = small, poorly fitted or top-dose-only effect; cell line not stated here; also: potency is read from the fitted curve at half-maximal effect; % of control where 0% means no effect; nearly all actives have a fitted effect of over 65% in size
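Stable cell line, 250 cells/well, 12 h attachment; compounds pinned at 5 concentrations, 24 h; CCCP control. Fixed with nuclear dye, primary antibodies 12 h at 10 degrees C, secondary plus cell stain; laser-scanning cytometer read.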
ATXN viability – viability counter-screen for ATXN expression inhibitors; 400,000 compounds, 0.49% hits; S2 cells (HEK-293 line with an ATXN2-luciferase reporter) viability, CellTiter-Fluor protease fluorescence, 24 h; Potency, µM (titrated, usually from 56.7 µM), actives largely listed as cytotoxic; also: potency is read from the fitted curve at half-maximal effect; nearly all actives have a fitted effect of over 40% in size
IL1B secr inh – blocks inflammasome-driven IL-1 beta release | THP-1 LPS/ATP IL-1B secretion, AlphaLISA, 16 h; active compounds read low | activity change, % at 57.5 µM | 360,000 compounds, 4.7% hits; in the data active = activity change below about -50%; inconclusive = mostly about -30% to -49%; also: % is scaled to controls: 0 for no effect and ±100 for the full control effect
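THP-1 cells pretreated 1 hr with compounds (up to 57.5 uM final), then stimulated with LPS (250 ng/mL final) plus ATP (1.25 mM final); secreted IL-1B measured by AlphaLISA after 16 hr, decreased signal indicating inhibition.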
Numbers without * were called inactive; i = inactive; u = inconclusive; x = not tested or not shown; ! = not active in a repeat; [ ] = dose if it differs, or a comment. Unless noted, calls follow the shape of the dose curve; as a rule, active = well fitted curve in the direction sought with a large enough effect; inconclusive = small, poorly fitted or top-dose-only effect, or another doubt; inactive = no such curve, though single readings can be large; an effect the other way counts as inactive or inconclusive.

SMILES	SW480 rerep	ATXN2 expr inh	MCF10A rerep	PINK1 expr mod	ATXN viability	IL1B secr inh
CN(C)c1ccc(NC(=O)CSc2nc(N)c(C(=O)Nc3ccc(N(C)C)cc3)s2)cc1	9%	18%	2%	0%	i	u
O=C(C(Br)=Cc1ccccc1)c1ccccc1	2.9µM*	20µM*	16µM*	-4%	u	-110*
COc1cccc(/C=N/NC(=O)c2cc3c(OC)cccc3[nH]2)c1O	9.2µM*	u	0%	40µM*	i	69
CCOc1ccc(-c2nc(SC(C(C)=O)C(=O)N(C)C)c3c(=O)n(C)c(=O)n(C)c3n2)cc1 (centres undefined)	x	11%	x	0%	i	x
CC(C)CNC(=O)c1ccccc1N(Cc1ccccc1)S(C)(=O)=O	12µM*	6%	1%	-1%	i	-11
Oc1ccc(C[C@@H](CN2CCCC2CN2C(=S)NC[C@@H]2Cc2ccccc2)N2C[C@H](Cc3ccccc3)N(CC3CCCCC3)C2=S)cc1 (some centres undefined)	x	1%	x	2%	i	-8
CCC(C)NC(=O)Cn1c(=O)n(-c2ccc(Cl)c(Cl)c2)c(=O)c2c(C)c(C(=O)N(CC)CC)sc21 (centres undefined)	x	8%	x	2%	i	x
COc1ccc(CCNC(=O)CSc2cccc3cccnc23)cc1OC	14%	6%	-31%	-1%	i	-98*
Cc1cnc(-n2ncc(C(=O)NCCN3CCOCC3)c2C(C)C)nc1-c1ccc(F)cc1	x	x	x	-1%	i	x
CC(C)CN(C(=O)COC(=O)c1ccc([N+](=O)[O-])s1)c1c(N)n(Cc2ccccc2)c(=O)[nH]c1=O	u	-11%	1%	40µM*	i	9
COc1ccc(NC(=O)c2sc3nc(-c4cccnc4)ccc3c2N)cc1	15µM*	-3%	u	45µM*	u	-13
CC(C)CCN(C(=O)c1csnn1)C(C(=O)NC1CCCCC1)c1ccc(F)cc1 (centres undefined)	1%	-20%	2%	1%	i	-57*
CCn1c(=N)n(CC(O)COc2ccccc2)c2ccccc21 (centres undefined)	x	-19%	x	-2%	i	x
COc1cc(OC)c(NC(=O)NC(C)c2c(-n3cccc3)sc(C)c2C)cc1Cl (centres undefined)	x	x	x	2%	x	x
O=C(COc1ccccc1C(=O)Nc1ccccc1)Nc1ccccc1Br	x	x	x	0%	x	x
CCOC(=O)C1(CCOc2ccccc2)CCN(Cc2cc(OC)c(O)c(OC)c2)CC1	21%	-13%	u	-2%	i	0
COc1ccc2nc(NC(=O)Nc3ccccc3)sc2c1	-14%	-10%	u	5%	u	-60*
COc1ccc(Br)cc1CSC(=N)N	-4%	-26%	-7%	1%	i	-88*
Clc1cccc(CSc2nnc(-c3c[nH]c4ccccc34)o2)c1	-5%	13%	11µM*	0%	i	12
COc1cccc2c1Oc1ncccc1N(C(=O)CCC(=O)NCCC(C)C)C2	x	9%	x	-1%	i	x
CCC(C)c1ccccc1NC(=O)CN(C)CCOc1ccc(Cl)cc1 (centres undefined)	u	-16%	u	13%	i	-77*
CN(C)C(=S)N=c1ssc(=S)n1Cc1cccnc1	18µM*	-30%	12µM*	15%	i	10
COc1cccc(-c2nc(CS(=O)(=O)CC(=O)Nc3c(C)cc(C)cc3C)c(C)o2)c1	x	x	x	6%	x	x
CC(/C=C1\SC(=S)N(CCCC(=O)Nc2ccc(C(=O)O)c(O)c2)C1=O)=C\c1ccccc1	u	1%	u	0%	i	-55*
Cc1ccc(S(=O)(=O)CCC(=O)N2CCN(c3ccccc3O)CC2)cc1	9.2µM*	-6%	u	2%	i	u
SMILES	SW480 rerep	ATXN2 expr inh	MCF10A rerep	PINK1 expr mod	ATXN viability	IL1B secr inh
Cc1csc(NC(=O)CSc2nc(C(C)C)nc3ccccc23)n1	26%	-15%	18µM*	0%	i	-96*
CN(C)S(=O)(=O)c1ccc(-c2csc(N/N=C/c3ccco3)n2)cc1	-10%	u	u	8%	u	-94*
O=[N+]([O-])C(/C=C(/Cl)[N+](=O)[O-])=C(N1CCCCC1)N1CCCCC1	15µM*	-22%	6%	-1%	i	x
Cc1cc(Br)ccc1NC(=O)CN(C)C(=O)CSCc1ccccc1	-1%	-8%	6%	-1%	i	-52*
CCNC(=S)NC1CC2CCC(C1)N2Cc1ccccc1 (centres undefined)	0%	5%	-5%	6%[38.3 µM]	i	-1
CCc1ccc(CN2CCC(n3nccc3NC(=O)c3ccccc3Cl)CC2)cc1	2%	-19%	u	2%	i	-50*
Cc1c(C(=O)NCC2Cc3cccc(-c4cncnc4)c3O2)c(-c2ccccc2)nn1-c1ccccc1 (centres undefined)	x	x	x	0%	i	x
N#CNC(=Nc1cccc(F)c1)SCc1cccc(F)c1	1%	-6%	u	6%	i	-7
Cc1cc2c(cc1C)NC(c1c(C)n(C)n(-c3ccccc3)c1=O)C1=C(CC(C)(C)CC1=O)N2 (centres undefined)	-3%	36%	11µM*	-1%	i	u
COc1cc2nc(N3CCN(C(=O)C4COc5ccccc5O4)CC3)nc(N)c2cc1OC (centres undefined)	21µM*!	u	15µM*!	2%	u	0
c1ccc(-c2nc(-c3ccco3)n3ccccc23)cc1	u	-6%	21µM*	1%	i	-92*
COc1ccc(/C=C2\CCc3ccccc3C2=O)cc1OC	u	42%	u	-1%	i	10
CCn1ccc2c(OCC(=O)Nc3ccc(C)c(Cl)c3)cccc2c1=O	x	u	x	2%	x	x
Cc1ccc(C(c2nnnn2CCc2ccccc2)N2CCC(C)CC2)cc1 (centres undefined)	28%	-16%	u	4%	i	-64*
CC(C)(C)c1cc(C(F)(F)F)n2ncc(-c3ccccc3)c2n1	u	29%	-15%	7%	i	35
CN(C)CCNC(=O)c1cc2c(s1)-c1ccc(Cl)cc1SC2	u	x	21µM*	-1%	u	-20
CCOC(=O)c1c(C)n(-c2ccccc2)c2ccc(OC(=O)c3cc(OC)cc(OC)c3)cc12	x	2%	x	1%	i	x
COc1cc(OC)nc(Oc2cc(/C=N/O)ccc2OC)n1	12µM*	x	u	8%	i	0
CCOC(=O)c1nn(-c2ccc3c(c2)CCN3C(C)=O)cc1O	16%	u	15µM*	7%[38.3 µM]	i	-23
